Experiment [1] is described as follows: cAMP Responsive Elements (CRE) small molecule antagonists, cell-based qHTS assay: qHTS cell viability counter screen (AID 2060913). Note: nearly all actives have a fitted effect of over 40% in size. Summed up:
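CRE-bla HEK293T cells (2,000/well, 18 h) given compound plus NKH477 0.25 uM final for 3 h at 37C; viability counter-screen by CellTiter-Glo luminescence in same wells after 30 min.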
On the technique in general: Quantitative high-throughput screening tests each substance at several concentrations.

Experiment [2] in a line: cAMP Responsive Elements (CRE) small molecule agonists, cell-based qHTS assay: qHTS cell viability counter screen (AID 2060914).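 Note: viability read after 3 h of compound exposure; nearly all actives have a fitted effect of over 50% in size.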 Summed up:
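CRE-bla HEK293T cells in 10% dialyzed FBS medium were exposed to compounds for 3 h at 37C after 18 h plating. CellTiter-Glo was then added in the same wells, and luminescence was read after 30 min at room temperature.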

Several values for one entry are separate records, joined by “and”; a condition that tells them apart may be missing. Equal entries are not always repeated. Inconclusive results are not listed. A number with no mark means an inactive call. Activity calls are given as the source filed them. Calls come from the whole dose curve; as a rule, active = well fitted cell-killing curve with a large enough effect in the repeat runs; inconclusive = weak or mixed curves, or effect the other way; inactive = flat fitted curve, though single readings scatter.
% is set by controls: 0 for no effect and ±100 for the full control effect; potency is the fitted concentration of half-maximal effect.

`C=CCc1ccc(OC)c(OC)c1`: the Potency entry in experiment [1] and in experiment [2] was “inactive” in each case.

For `Cc1ccc2c(c1)OCC(=O)CO2`, the Potency entry in experiment [1] and in experiment [2] was “inactive” throughout.

Turning to `O=C(O)c1cc2ccccc2cc1O`, the Potency entry in experiment [1] and in experiment [2] was “inactive” throughout.

Consider `C=CCOc1nc(OCC=C)nc(OCC=C)n1`, for which the Potency entry in experiment [1] and in experiment [2] was “inactive” in each case.

As for `CC(C)Cn1cnc2c1c(=O)n(C)c(=O)n2C`, the Potency result in experiment [1] and in experiment [2] was “inactive” in each case.

On to `O=C(O)CNC(=O)c1ccc([N+](=O)[O-])cc1`, for which the Potency entry in experiment [1] and in experiment [2] was “inactive” throughout.

In the case of `COc1ccc2sc(C(=O)Nc3nnn[nH]3)c(OC(C)C)c2c1`, the Potency result in experiment [1] and in experiment [2] was “inactive” in each case.

For `OCCCCCCCl`, the Potency result in experiment [1] and in experiment [2] was “inactive” throughout.

Turning to `O=C(O)c1ccc(Cl)c(Cl)c1`, the Potency entry in experiment [1] and in experiment [2] was “inactive” in each case.

As for `COC(=O)/C=C\C(=O)O`, the Potency result in experiment [1] and in experiment [2] was “inactive” throughout.

As to `CCCCCCC(C)Nc1ccc(Nc2ccccc2)cc1` (configuration not stated), the Potency entry in experiment [1] and in experiment [2] was “inactive” each time.

In the case of `NC(=S)Nc1cccc2ccccc12`, in experiment [1], the viability change, negative = cytotoxic was 19.4% [at 8.39 µM]. For the same compound, in experiment [2], the activity change, negative = cytotoxicity was -4.32% [at 8.39 µM].

With `COC(=O)CC(C(C)=O)C(=O)OC` (configuration not stated), the Potency result in experiment [1] and in experiment [2] was “inactive” throughout.

Consider `CC(=O)CCC1=C(C)CCCC1(C)C`, for which the Potency result in experiment [1] and in experiment [2] was “inactive” throughout.

As for `CCOC(=N)CC(=O)OCC`, the Potency result in experiment [1] and in experiment [2] was “inactive” each time.

For `CCOC(=O)c1ccc(OCCN2C[C@H](O)[C@@H](O)[C@H](O)[C@H]2CO)cc1`, the Potency entry in experiment [1] and in experiment [2] was “inactive” each time.

With `Cc1ccc(NC(N)=O)cc1`, the Potency result in experiment [1] and in experiment [2] was “inactive” throughout.

Turning to `CCN(CC)CC(=O)Oc1ccc(NC(C)=O)cc1`, the Potency result in experiment [1] and in experiment [2] was “inactive” each time.

Regarding `CNC[C@H](O)[C@@H](O)[C@H](O)[C@H](O)CO`, the Potency entry in experiment [1] and in experiment [2] was “inactive” throughout.

As to `COCCCOc1ccnc(CS(=O)c2nc3ccccc3[nH]2)c1C` (configuration not stated), the Potency entry in experiment [1] and in experiment [2] was “inactive” each time.

`O=C(O)c1snc(Cl)c1Cl`: the Potency entry in experiment [1] and in experiment [2] was “inactive” each time.

As to `O=C(c1ccccc1)c1ccc(Cl)cc1`, the Potency entry in experiment [1] and in experiment [2] was “inactive” each time.

Turning to `Cc1ccc(O)c(C(=O)c2ccccc2)c1`, the Potency entry in experiment [1] and in experiment [2] was “inactive” throughout.

Turning to `COc1c2occc2cc2ccc(=O)oc12`, the Potency entry in experiment [1] and in experiment [2] was “inactive” throughout.

Consider `c1ccc(CSCc2ccccc2)cc1`, for which the Potency result in experiment [1] and in experiment [2] was “inactive” throughout.

As to `O=c1oc(=O)c2cc3c(=O)oc(=O)c3cc12`, the Potency result in experiment [1] and in experiment [2] was “inactive” each time.

In the case of `ICCc1ccccc1`, the Potency entry in experiment [1] and in experiment [2] was “inactive” in each case.

Consider `OC[C@H]1O[C@@H]2O[C@H]3[C@H](O)[C@@H](O)[C@@H](O[C@H]4[C@H](O)[C@@H](O)[C@@H](O[C@H]5[C@H](O)[C@@H](O)[C@@H](O[C@H]6[C@H](O)[C@@H](O)[C@@H](O[C@H]7[C@H](O)[C@@H](O)[C@@H](O[C@H]1[C@H](O)[C@H]2O)O[C@@H]7CO)O[C@@H]6CO)O[C@@H]5CO)O[C@@H]4CO)O[C@@H]3CO`, for which the Potency result in experiment [1] and in experiment [2] was “inactive” each time.

Turning to `CCCCNCC`, the Potency result in experiment [1] and in experiment [2] was “inactive” throughout.

As for `CCCCC(CC)COC(=O)c1ccccc1` (configuration not stated), the Potency entry in experiment [1] and in experiment [2] was “inactive” throughout.

As to `CC(=O)OCC(=O)[C@@]1(O)CCC2C3CCC4=CC(=O)CC[C@]4(C)C3[C@@H](O)C[C@@]21C` (some centres not stated), the Potency result in experiment [1] and in experiment [2] was “inactive” throughout.

For `CC(C)(CCC(=O)O)C(=O)O`, the Potency result in experiment [1] and in experiment [2] was “inactive” throughout.

Regarding `COCC(C)OC(C)=O` (configuration not stated), the Potency entry in experiment [1] and in experiment [2] was “inactive” throughout.

Regarding `CCC(C)(C)CC`, the Potency result in experiment [1] and in experiment [2] was “inactive” each time.

Take `CCCCOC(=O)c1ccc(N)cc1`: the Potency result in experiment [1] and in experiment [2] was “inactive” in each case.

For `CCOC(=O)c1ccc(C)cc1`, the Potency result in experiment [1] and in experiment [2] was “inactive” in each case.

For `C[C@]12CCC(=O)C=C1[C@@H]1C[C@@H]1[C@H]1[C@@H]3[C@@H]4C[C@@H]4[C@@]4(CCC(=O)O4)[C@@]3(C)CC[C@@H]12`, the Potency result in experiment [1] and in experiment [2] was “inactive” each time.

Consider `CCCCC(CC)COC(=O)c1ccc(N(C)C)cc1` (configuration not stated), for which the Potency result in experiment [1] and in experiment [2] was “inactive” each time.

Consider `Cc1ccc2c(c1)c1c3n2CCNC3CCC1` (configuration not stated), for which the Potency result in experiment [1] and in experiment [2] was “inactive” in each case.

Regarding `O=C1Nc2ccccc2C1(c1ccc(O)cc1)c1ccc(O)cc1`, the Potency entry in experiment [1] and in experiment [2] was “inactive” in each case.

For the compound `Cc1cc(C)c(C)cc1C`, the Potency entry in experiment [1] and in experiment [2] was “inactive” throughout.

Turning to `O=C(O)P(=O)(O)O`, the Potency entry in experiment [1] and in experiment [2] was “inactive” each time.

Consider `OC[C@H]1O[C@H](O[C@H]2O[C@H](CO)[C@@H](O)[C@H](O)[C@H]2O)[C@H](O)[C@@H](O)[C@@H]1O`, for which the Potency result in experiment [1] and in experiment [2] was “inactive” throughout.

Consider `CCCCC(=O)O[C@]1(C(=O)CO)[C@@H](C)C[C@H]2[C@@H]3CCC4=CC(=O)C=C[C@]4(C)[C@@]3(F)[C@@H](O)C[C@@]21C`, for which the Potency result in experiment [1] and in experiment [2] was “inactive” in each case.

Consider `C=CCc1cc(S(=O)(=O)c2ccc(O)c(CC=C)c2)ccc1O`, for which the Potency result in experiment [1] and in experiment [2] was “inactive” each time.

`COC(C)(C)CCO`: the Potency result in experiment [1] and in experiment [2] was “inactive” throughout.

For `CCn1cc(C(=O)O)c(=O)c2cc3c(cc21)OCO3`, the Potency result in experiment [1] and in experiment [2] was “inactive” in each case.

On to `O=c1[nH]nc(-c2ccc([N+](=O)[O-])o2)o1`, for which the Potency result in experiment [1] and in experiment [2] was “inactive” each time.

For `Cc1cc(OCCOCC[N+](C)(C)Cc2ccccc2)ccc1C(C)(C)CC(C)(C)C`, the Potency is 54.2 µM (active) and 29.8 µM (active) in experiment [1]; 60.8 µM (active) and 26.6 µM (active) in experiment [2].

On to `Cc1coc2ccccc2c1=O`, for which the Potency result in experiment [1] and in experiment [2] was “inactive” each time.

For `C/C(Cl)=C/CCl`, the Potency result in experiment [1] and in experiment [2] was “inactive” throughout.

The values above are taken from PubChem BioAssay (Tox21).
